Source: the supplement of paper PMC9262897, “Low-cost anti-mycobacterial drug discovery using engineered E. coli” (Nature Communications, 2022)
Structures can show the parent of a compound that is named as a salt. ± gives the standard deviation of the averaged measurements.

test system: E. coli TESEC Alr+ wild-type control; assay: growth (OD600 after 10 h); higher = more growth (less inhibition); conditions: compound 0.1 mM; raw OD600 reference: median of DMSO wells 0.49, cell-free background 0.052
Description: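 TESEC Mtb Alr E. coli (ΔaraC ΔtolC ΔentC Δalr ΔdadX, arabinose-inducible Mtb Alr) or the Alr+ wild-type control strain, grown in defined M9-fructose medium without D-alanine in 96-well plates with Prestwick library compounds at 0.1 mM and 1% DMSO. Low Alr induction is 0.1 µM arabinose and high induction is 10 mM arabinose.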

Row | SMILES | growth
1 | CC(C)/N=c1\cc2n(-c3ccc(Cl)cc3)c3ccccc3nc-2cc1Nc1ccc(Cl)cc1 [Clofazimine] | 0.154 ± 0.012
2 | CC[C@H]1OC(=O)[C@H](C)[C@@H](O[C@H]2C[C@@](C)(OC)[C@@H](O)[C@H](C)O2)[C@H](C)[C@@H](O[C@@H]2O[C@H](C)C[C@H](N(C)C)[C@H]2O)[C@](C)(O)C[C@@H](C)[C@@H]2N[C@@H](COCCOC)O[C@H]([C@H]2C)[C@]1(C)O [Dirithromycin] | 0.0524 ± 0.00093
3 | Clc1cccc(Cl)c1NC1=NCCN1 [Clonidine hydrochloride] | 0.462 ± 0.014
4 | CN1CCN(CCCN2c3ccccc3Sc3ccc(C(F)(F)F)cc32)CC1 [Trifluoperazine dihydrochloride] | 0.04767 ± 0.00035
5 | C[C@H]1C[C@H]2[C@@H]3CCC4=CC(=O)C=C[C@]4(C)[C@@]3(F)[C@@H](O)C[C@]2(C)[C@@]1(O)C(=O)CO [Betamethasone] | 0.552 ± 0.02
6 | CC(C)(C)NC(=O)[C@H]1CC[C@H]2[C@@H]3CC[C@H]4NC(=O)C=C[C@]4(C)[C@H]3CC[C@]12C [Finasteride] | 0.351 ± 0.011
7 | CCN(CC)CCOC(=O)C(Cc1cccc2ccccc12)CC1CCCO1 (stereo not given) [Nafronyl oxalate] | 0.464 ± 0.015
8 | CCn1cc(C(=O)O)c(=O)c2cc(F)c(N3CCNC(C)C3)c(F)c21 (stereo not given) [Lomefloxacin hydrochloride] | 0.0513 ± 0.0014
9 | COc1ccc(C(=O)CC(=O)c2ccc(C(C)(C)C)cc2)cc1 [Avobenzone] | 0.533 ± 0.076
10 | CC(=O)[C@H]1CC[C@H]2[C@@H]3CCC4=CC(=O)CC[C@]4(C)[C@H]3CC[C@]12C [Progesterone] | 0.101 ± 0.0049
11 | CN(C)CCCN1c2ccccc2Sc2ccc(Cl)cc21 [Chlorpromazine hydrochloride] | 0.105 ± 0.046
12 | N[C@@H](C(=O)N[C@@H]1C(=O)N2C(C(=O)O)=C(Cl)CS[C@H]12)c1ccccc1 [Cefaclor hydrate] | 0.489 ± 0.033
13 | c1ccc2c(c1)CCCC2C1=NCCN1 (stereo not given) [Tetrahydrozoline hydrochloride] | 0.479 ± 0.063
14 | N=C(N=C(N)N)N1CCOCC1 [Moroxidine hydrochloride] | 0.454 ± 0.045
15 | CNS(=O)(=O)Cc1ccc2[nH]cc(CCN(C)C)c2c1 [Sumatriptan succinate] | 0.441 ± 0.017
16 | CC(=O)CC(c1ccc([N+](=O)[O-])cc1)c1c(O)c2ccccc2oc1=O (stereo not given) [Acenocoumarol] | 0.503 ± 0.0074
17 | O=C(O)c1ccccc1Nc1cccc(C(F)(F)F)c1 [Flufenamic acid] | 0.114 ± 0.0046
18 | CCOc1ccccc1OCC1CNCCO1 (stereo not given) [Viloxazine hydrochloride] | 0.539 ± 0.074
19 | CC(=O)c1ccc2c(c1)N(CCCN1CCC(CCO)CC1)c1ccccc1S2 [Piperacetazine] | 0.405 ± 0.0056
20 | CCN(CC)CCNC(=O)COc1ccc(OC)cc1 [Mefexamide hydrochloride] | 0.501 ± 0.067

Row | SMILES | growth
21 | O=C(NC(Cc1cc(=O)[nH]c2ccccc12)C(=O)O)c1ccc(Cl)cc1 (stereo not given) [Rebamipide] | 0.484 ± 0.068
22 | O=C(O[C@@H]1C[C@@H]2C[C@H]3C[C@H](C1)N2CC3=O)c1c[nH]c2ccccc12 [Dolasetron mesilate] | 0.473 ± 0.027
23 | COc1c(O[C@@H]2O[C@H](CO)[C@@H](O)[C@H](O)[C@H]2O)cc2c(c1OC)-c1ccc(SC)c(=O)cc1[C@@H](NC(C)=O)CC2 [Thiocolchicoside] | 0.51 ± 0.076
24 | CCC(C)(C)c1ccc(CC(C)CN2C[C@@H](C)O[C@@H](C)C2)cc1 (stereo not given in full) [Amorolfine hydrochloride] | 0.0891 ± 0.0055
25 | CC1CNc2c(cccc2S(=O)(=O)N[C@@H](CCCNC(=N)N)C(=O)N2CC[C@@H](C)C[C@@H]2C(=O)O)C1 (stereo not given in full) [Argatroban] | 0.429 ± 0.019
26 | CCc1c2c(nc3ccc(OC(=O)N4CCC(N5CCCCC5)CC4)cc13)-c1cc3c(c(=O)n1C2)COC(=O)[C@]3(O)CC [Irinotecan hydrochloride trihydrate] | 0.514 ± 0.052
27 | CNC(C)CCC=C(C)C (stereo not given) [Isometheptene mucate] | 0.51 ± 0.055
28 | Cn1ccnc1S [Methimazole] | 0.57 ± 0.026
29 | C[N+](C)(C)CCCCCC[N+](C)(C)C [Hexamethonium dibromide dihydrate] | 0.536 ± 0.007
30 | O=C(Nc1cccc2c(=O)cc(-c3nnn[nH]3)oc12)c1ccc(OCCCCc2ccccc2)cc1 [Pranlukast] | 0.46 ± 0.0055
31 | CCOc1nc2cccc(C(=O)O)c2n1Cc1ccc(-c2ccccc2-c2nnn[nH]2)cc1 [Candesartan] | 0.642 ± 0.092
32 | C#C[C@]1(OC(C)=O)CC[C@H]2[C@@H]3CCC4=C[C@@H](OC(C)=O)CC[C@@H]4[C@H]3CC[C@@]21C [Ethynodiol diacetate] | 0.4 ± 0.018
33 | CN(C)CCCN1c2ccccc2Sc2ccc(C(F)(F)F)cc21 [Triflupromazine hydrochloride] | 0.049 ± 0.00076
34 | CN(C)CCC(c1ccccc1)c1ccccn1 (stereo not given) [Pheniramine maleate] | 0.455 ± 0.059
35 | CC(C)Cc1ccc([C@H](C)C(=O)O)cc1 [S-(+)-ibuprofen] | 0.615 ± 0.082
36 | COC(=O)Nc1nc2cc(C(=O)c3ccc(F)cc3)ccc2[nH]1 [Flubendazol] | 0.6 ± 0.078
37 | CCCCNC(=O)NS(=O)(=O)c1ccc(C)cc1 [Tolbutamide] | 0.521 ± 0.12
38 | CCn1cc(C(=O)O)c(=O)c2cc(F)c(N3CCNCC3)cc21 [Norfloxacin] | 0.0524 ± 0.0022
39 | CCN(CC)C(=O)c1ccc(O)c(OC)c1 [Ethamivan] | 0.543 ± 0.12
40 | Nc1c2c(nc3ccccc13)CCCC2 [Tacrine hydrochloride] | 0.513 ± 0.063
